ERK EGF block – blocks ERK signaling stimulated by EGF; actives 0.41% (n = 130,000); Potency, µM (doses to about 11.5 µM), for the others: top-dose activity change, negative = inhibition, most hits filed as inhibitors; HEK293-V1b, EGF-stimulated phospho-ERK AlphaScreen;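 note: potency is the fitted concentration of half-maximal effect; plate controls were stimulated vehicle wells for no effect and unstimulated vehicle basal for full effect; nearly all actives have a fitted effect of over 55% in size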
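Cell line HEK293 (stable V1b), low serum overnight. Pretreatment: compound 30 min, 37C. EGF 25 nM, 5 min. Detection: SureFire AlphaScreen, 5 h RT. AC50 via standard Hill equation.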
ERK pERK EGF – confirmation of ERK pathway inhibitors under EGF stimulation; shares compounds with ERK EGF block; HEK293 EGF-stimulated ERK phosphorylation, AlphaScreen; Potency, µM (doses to about 57.5 µM), for the others: at the highest dose activity change, negative = inhibition, usual class: inhibitors; actives 60% (n = 60); AID 1725
cRaf kinase inh – c-Raf inhibition, ERK pathway follow-up. c-Raf kinase inhibition, homogeneous biochemical assay. 70 tested, under 10 active. shares compounds with ERK EGF block. activity change, negative = inhibition, % at 76.9 µM. AID 1728
MEK1 kinase inh – MEK1 (human) kinase inhibition; shares compounds with ERK EGF block; homogeneous MEK kinase activity assay, ERK pathway; Potency, µM (highest dose often 76.9 µM), for inactives: at the top dose activity change, negative = inhibition, usual class: inhibitors; 70 tested, under 10 active
Target sequence (Q02750 whole entry, looked up): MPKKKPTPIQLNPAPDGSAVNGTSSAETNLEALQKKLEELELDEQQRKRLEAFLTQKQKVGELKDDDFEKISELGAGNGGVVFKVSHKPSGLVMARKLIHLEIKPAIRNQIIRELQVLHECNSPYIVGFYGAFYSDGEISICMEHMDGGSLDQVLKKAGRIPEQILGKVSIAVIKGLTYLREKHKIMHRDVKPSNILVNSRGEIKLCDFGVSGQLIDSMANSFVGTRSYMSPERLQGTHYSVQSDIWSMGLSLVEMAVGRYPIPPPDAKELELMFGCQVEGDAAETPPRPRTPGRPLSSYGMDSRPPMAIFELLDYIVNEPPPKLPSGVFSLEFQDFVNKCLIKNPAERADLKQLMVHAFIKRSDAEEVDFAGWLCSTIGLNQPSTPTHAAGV
An asterisk follows results filed as active; ? = inconclusive; · = no result shown; [ ] = remark or other dose. Shown is part of a subset that was picked to be rich in hits. Calls come from the whole dose curve; as a rule, active = well fitted curve in the direction sought with a large enough effect; inconclusive = small, poorly fitted or top-dose-only effect, or another doubt; inactive = no such curve, though single readings can be large; an effect the other way counts as inactive or inconclusive.

SMILES | ERK EGF block | others
C=C[C@]1(C)Cc2occ(C)c2C[C@H]1C(=C)C(=O)O | -6%
COc1ccccc1-c1cn[nH]c1-c1ccc(OCc2ccccc2)cc1O | -10%[57.5 µM]
O=[N+]([O-])c1cccc(-c2ncc3ccccn23)c1 | -22%
CCCN1C(=O)/C(=C2/C=Cc3ccccc3N2CC)SC1=S | 5.6µM* | ERK pERK EGF=10µM*;cRaf kinase inh=-8;MEK1 kinase inh=-2%
O=C(/C=C\C=C/c1ccc2c(c1)OCO2)N1CCCCC1 | -4%[25.7 µM]
Cc1cc(C)c(S(=O)(=O)OC[C@H]2C=CC[C@@H](CCC[C@H]3O[C@H](C(=O)OC(C)C)CC[C@@H]3C)O2)c(C)c1 | -5%
COc1ccccc1NS(=O)(=O)c1cccc(NC(=O)Cc2cccs2)c1 | 1%
O=C(c1ccc(CSc2nc3ccncc3[nH]2)cc1)N1CCCCCC1 | -6%[57.5 µM]
Cc1nc(NC2CCCCC2)c2nc(-c3ccccc3)n(C(C)CN(C)C)c2n1 (stereo not given) | -2%
CCCC(=O)Nc1nc(CC(=O)OCC)cs1 | 3%
CN(C)c1nc2c(Br)c(Br)c(Br)c(Br)c2[nH]1 | 27%
C=C(C)C(=O)/C=C/CCC/C=C/C(=O)OCC | 2%
COC1C=CC23c4cc5c(cc4CN(CC2O)C3C1)OCO5 (stereo not given) | 11%
CN(C)[C@H]1C(=O)C(C(=O)NCN2CCCC2)=C(O)[C@]2(O)C(=O)C3=C(O)c4c(O)cccc4[C@@](C)(O)[C@H]3C[C@@H]12 | 7%[25.7 µM]
CCCCN1C(=O)c2ccc(C(=O)Nc3ccc(C)c(S(=O)(=O)N(C)C)c3)cc2C1=O | 25µM*
Cc1cc(=O)[nH]c(NCc2ccccc2)n1 | -16%[57.5 µM]
Cc1cccc(Nc2ccc(NCc3ccccc3)nn2)c1 | 2%
COc1ccc(NC(=O)c2cc3cccc(OC)c3oc2=Nc2ccc(C(=O)O)cc2)cc1OC | -1%
O=C(c1ccc(-c2cccc(Cl)c2)o1)N1CCN(c2ccc([N+](=O)[O-])cc2)CC1 | -2%
Cc1sc2ncnc(Sc3nnnn3-c3ccc(Cl)cc3)c2c1C | · | ERK pERK EGF=-3%;cRaf kinase inh=-12;MEK1 kinase inh=3%
O=C(NO)c1ccccc1C(F)(F)F | 5%
COc1cc2c(cc1OC)C1C(=O)c3ccc4c(c3OC1CO2)C=CC(C)(C)O4 (stereo not given) | -3%
COc1ccc(N2CC(=O)N(c3ccccc3)C2=S)cc1 | 5%
CC1=CC(=O)C2=C(C)C[C@@H]3OC(=O)[C@@H](C)[C@H]3C=C12 | -13%
CC[C@H](C)[C@@H](NC(=O)O[C@@H]1C(=O)c2ccc(OC)cc2O[C@H]1c1ccc2c(c1)OCO2)C(=O)OC | -10%
SMILES | ERK EGF block | others
O=C(Nc1ccc2ccccc2c1)[C@H]1C[C@@H]1[C@H](NP(=O)(c1ccccc1)c1ccccc1)c1ccccc1 | -8%
FC(F)(F)c1ccccc1-c1nc(Nc2ccncc2)c2ccccc2n1 | 17%
COc1ccccc1CN1CCCC2(CCN(C(=O)c3c(C)noc3C)CC2)C1 | 3%
C=C1CC[C@@H]2O[C@@]2(C)CC[C@H]2[C@H]1CC2(C)C | -8%
C=CCOC(=O)N[C@H](C[N+](=O)[O-])c1ccccc1 | 4%
CC1=C(C(=O)O)N2C(=O)[C@@H](NC(=O)[C@@H](N)c3ccccc3)[C@@H]2SC1 | 4%[25.7 µM]
Cc1cccc(CNc2ncnc3ccc(-c4cccc(NS(C)(=O)=O)c4)cc23)c1 | 6.3µM* | ERK pERK EGF=11µM*;cRaf kinase inh=?;MEK1 kinase inh=1%
COc1ccc2c(c1)C(=O)[C@@H](OC(=O)NCc1ccco1)[C@H](c1ccc(OC)c(Br)c1)O2 | -17%
N[C@H](Cc1ccc(O)c(O)c1)C(=O)O | 2%
Cc1ccc(Nc2ncnc3sc(C)c(C)c23)cc1C | · | ERK pERK EGF=11µM*;cRaf kinase inh=?;MEK1 kinase inh=-1%
Cc1nc(N2CCOCC2)c2nc(-c3ccccc3)n(CC(C)(C)CN(C)C)c2n1 | 1%
Cc1cc(N2CCCCC2)ccc1[N+](=O)[O-] | 4%
c1ccc(Nc2ncnc3ccc(-c4cccnc4)cc23)cc1 | 2.5µM* | ERK pERK EGF=3.5µM*;cRaf kinase inh=?;MEK1 kinase inh=0%
COc1ccc2c(c1)C(=O)[C@@H](OC(=O)NCCOc1ccccc1)[C@H](c1ccc(OC)c(Br)c1)O2 | -12%
COC(=O)[C@@H](NC(=O)O[C@@H]1C(=O)c2cc(OC)ccc2O[C@H]1c1ccc(OC)c(Br)c1)C(C)C | -6%
Cc1cccc(OCC(=O)N2CCN(C(=O)c3ccc([N+](=O)[O-])cc3)CC2)c1 | -6%
Cc1cccc(N=C2NC(=O)/C(=C/c3cccn3C)S2)c1 | 1%[57.5 µM]
C/C(=N\Nc1nnc(-c2ccccc2)c(-c2ccccc2)n1)c1cccc([N+](=O)[O-])c1 | ? | ERK pERK EGF=-14%;cRaf kinase inh=-3;MEK1 kinase inh=-5%
Nc1nc2c(c(=O)[nH]1)N=C(CNc1ccc(C(=O)NC(CCC(=O)O)C(=O)O)cc1)CN2 (stereo not given) | 6%
CC(C)c1c(O)ccc2c1CCC1[C@@](C)(CO)CCC[C@@]21C (stereo not given in full) | 12%
Cc1ccc(OCCOCCN2CCCCC2)c([N+](=O)[O-])c1 | -11%

Screening results as filed in PubChem BioAssay.
